About 79,000 compounds went through this panel and 15% of them were active in at least one assay; those are over-represented in the sample as a whole. Calls of active or inactive are those of the source. Rule as the data show it: active = growth inhibition above about 70%; inactive = the rest.
Legend:
[1] = NCI Yeast Anticancer Drug Screen. Data for the wt1 strain (AID 149);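 also: 0% = growth of vehicle-treated wt1 cultures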; details: S. cerevisiae wt1 strain (SPY 50644) growth inhibition, active compounds read high
Procedure, shortened: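 Yeast wt1 strain exposed to compounds; growth inhibition measured relative to vehicle-treated controls.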

[2] = NCI Yeast Anticancer Drug Screen. Data for the rad50EPP+ strain (AID 151);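 also: 0% = growth of vehicle-treated control cultures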; details: S. cerevisiae rad50 mutant strain, active compounds read high
Procedure, shortened: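 One strain with a rad50 alteration (rad50EPP+) was compound-treated, its growth then compared to that of vehicle controls.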

[3] = NCI Yeast Anticancer Drug Screen. Data for the mgt1 strain (AID 153); details: S. cerevisiae mgt1 mutant growth inhibition, active compounds read high
Procedure, shortened: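 After exposure of the mgt1 yeast mutant to compound, growth was measured and reported as inhibition compared with vehicle controls.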

[4] = NCI Yeast Anticancer Drug Screen. Data for the rad50 strain (AID 155);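 also: 0% = growth of vehicle-only cultures of the same strain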; details: S. cerevisiae rad50 strain growth inhibition, active compounds read high
Procedure, shortened: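 Yeast carrying a defined DNA repair defect were exposed to test compounds, and growth was compared with vehicle-treated controls to give percent inhibition.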

[5] = NCI Yeast Anticancer Drug Screen. Data for the mec2-1 strain (AID 157); details: S. cerevisiae mec2-1 strain, active compounds read high
Procedure, shortened: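 Test agents were screened against the mec2-1 yeast strain, with defined DNA repair or cell cycle alteration. Growth was scored as inhibition against vehicle-only controls.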

[6] = NCI Yeast Anticancer Drug Screen. Data for the rad14 strain (AID 159);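 also: 0% = growth of vehicle-treated control cultures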; details: S. cerevisiae rad14 strain growth inhibition, active compounds read high
Procedure, shortened: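 Yeast cells carrying a defined DNA-repair defect were exposed to compounds, and growth inhibition was calculated relative to vehicle-treated control cultures.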

[7] = NCI Yeast Anticancer Drug Screen. Data for the sgs1 mgt1 strain (AID 161);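 also: 0% = growth of cultures given vehicle only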; details: S. cerevisiae sgs1 mgt1 strain, active compounds read high
Procedure, shortened: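 Test agents were incubated with a DNA-repair-mutant yeast strain. Growth was then read and compared against vehicle-treated controls.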

[8] = NCI Yeast Anticancer Drug Screen. Data for the cln2 rad14 strain (AID 165);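 also: 0% = growth equal to vehicle treated cultures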; details: S. cerevisiae cln2 rad14 strain, active compounds read high
Procedure, shortened: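 Growth of compound-exposed yeast (cln2 rad14 genotype) measured and expressed as inhibition relative to vehicle.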

[9] = NCI Yeast Anticancer Drug Screen. Data for the bub3 strain (AID 167); details: S. cerevisiae bub3 mutant strain, active compounds read high
Procedure, shortened: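 Compounds were applied to a genetically altered yeast strain carrying a cell-cycle control defect. Growth inhibition was scored against vehicle-treated controls.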

[10] = NCI Yeast Anticancer Drug Screen. Data for the wt2 strain (AID 169);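 also: 0% = growth of vehicle-treated yeast cultures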; details: S. cerevisiae wt2 strain growth inhibition, active compounds read high
Procedure, shortened: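 Genetically defined yeast strains from a DNA-repair/cell-cycle panel were used. Compound-exposed yeast growth was measured, and the inhibition was calculated relative to vehicle treatment.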

[11] = NCI Yeast Anticancer Drug Screen. Data for the mlh1 strain (AID 171);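 also: 0% = growth of vehicle-treated control cultures of the same strain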; details: S. cerevisiae mlh1 strain growth inhibition, active compounds read high
Procedure, shortened: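 Here the genetically defined yeast mutant is grown with each compound, and the extent to which its growth falls below that of vehicle-exposed cells is reported.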

[12] = NCI Yeast Anticancer Drug Screen. Data for the sgs1 strain (AID 173);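 also: 0% = growth of vehicle-only control cultures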; details: S. cerevisiae sgs1 mutant, active compounds read high
Procedure, shortened: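 Relative growth inhibition, referenced to vehicle, was determined in a yeast strain with a defined alteration affecting DNA damage repair or cell cycle control after compound exposure.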

[13] = NCI Yeast Anticancer Drug Screen. Data for the mlh1 rad18 strain (AID 175); details: S. cerevisiae mlh1 rad18 strain growth inhibition, active compounds read high
Procedure, shortened: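 In this whole-cell yeast screen, a strain with altered DNA damage repair is challenged with compound, and its growth is measured against matched vehicle-treated controls.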

[14] = NCI Yeast Anticancer Drug Screen. Data for the rad18 strain (AID 177); details: S. cerevisiae rad18 mutant growth inhibition, active compounds read high
Procedure, shortened: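 Screen uses a yeast strain with a defined lesion in DNA damage repair; compound effect is read as loss of growth compared to untreated vehicle cultures.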

[15] = NCI Yeast Anticancer Drug Screen. Data for the CLN2oe strain (AID 163);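 also: 0% = growth of vehicle-only control cultures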; details: S. cerevisiae CLN2oe strain, active compounds read high
Procedure, shortened: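 Here, growth inhibition in a cell-cycle-altered yeast strain after compound exposure was quantified against vehicle control growth.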

[16] = at 5.0 µM (retest, dose inferred, filed as 0.5)
[17] = at 50.0 µM (retest, dose inferred, filed as 5.0)

Measured: growth inhibition

CC(C)c1cc(C(C)C)c(O)c(C([O-])[O-])c1.CC(C)c1cc(C(C)C)c(O)c(C([O-])[O-])c1.CC(C)c1cc(C(C)C)c(O)c(C([OH2+])[OH2+])c1.CC(C)c1cc(C(C)C)c(O)c(C([OH2+])[OH2+])c1.[Cu+2].[Cu+2].[OH3+].[OH3+]
inactive: [1]; at 1.2 µM -2% | [1]; at 3.7 µM 4% | [1]; at 11.0 µM 20% | [1]; at 33.0 µM 35% | [1]; at 100.0 µM 67% | [2]; at 1.2 µM 1% | [2]; at 3.7 µM 0% | [2]; at 11.0 µM 4% | [2]; at 33.0 µM 11% | [2]; at 100.0 µM 21% | [3]; at 1.2 µM -2% | [3]; at 3.7 µM 6% | [3]; at 11.0 µM 18% | [3]; at 33.0 µM 56% | [4]; at 1.2 µM 5% | [4]; at 3.7 µM 8% | [4]; [16] 5% | [4]; at 11.0 µM 21% | [4]; at 33.0 µM 65% | [4]; [17] 31% | [4]; at 50.0 µM 39.8% | [5]; at 1.2 µM 7% | [5]; at 3.7 µM 18% | [5]; [16] 1% | [5]; at 11.0 µM 36% | [5]; at 33.0 µM 52% | [5]; [17] 27% | [5]; at 50.0 µM 38.1% | [6]; at 1.2 µM 5% | [6]; at 3.7 µM 14% | [6]; at 11.0 µM 29% | [6]; at 33.0 µM 64% | [7]; [16] -9% | [7]; [17] 40% | [7]; at 50.0 µM 43% | [8]; [16] 3% | [8]; [17] 12% | [8]; at 50.0 µM 53.2% | [9]; at 1.2 µM 1% | [9]; at 3.7 µM 9% | [9]; [16] 4% | [9]; at 11.0 µM 19% | [9]; at 33.0 µM 47% | [9]; [17] 1% | [10]; at 1.2 µM -4% | [10]; at 3.7 µM -2% | [10]; at 11.0 µM 32% | [11]; at 1.2 µM 2% | [11]; at 3.7 µM 15% | [11]; at 11.0 µM 29% | [11]; at 33.0 µM 60% | [12]; at 1.2 µM -11% | [12]; at 3.7 µM -19% | [12]; at 11.0 µM 27% | [13]; [16] -12% | [13]; [17] 59% | [13]; at 50.0 µM 38.2% | [14]; at 1.2 µM 2% | [14]; at 3.7 µM 10% | [14]; at 11.0 µM 34% | [14]; at 33.0 µM 57%
active: [3]; at 100.0 µM 91% | [4]; at 100.0 µM 94% | [5]; at 100.0 µM 76% | [6]; at 100.0 µM 93% | [9]; at 50.0 µM 96.7% | [9]; at 100.0 µM 70% | [10]; at 33.0 µM 70% | [10]; at 100.0 µM 93% | [11]; at 100.0 µM 93% | [12]; at 33.0 µM 78% | [12]; at 100.0 µM 93% | [14]; at 100.0 µM 87%

CCCCCCCCCCC1CCC(=O)O1 (stereo not drawn)
inactive: [1]; at 1.2 µM -2% | [1]; at 3.7 µM -2% | [1]; at 11.0 µM -2% | [1]; at 33.0 µM 3% | [2]; at 1.2 µM -2% | [2]; at 3.7 µM 3% | [2]; at 11.0 µM 11% | [2]; at 33.0 µM 22% | [2]; at 100.0 µM 38% | [3]; at 1.2 µM -2% | [3]; at 3.7 µM -1% | [3]; at 11.0 µM 0% | [3]; at 33.0 µM 8% | [4]; at 1.2 µM -1% | [4]; at 3.7 µM -46% | [4]; [16] -2% | [4]; at 11.0 µM 16% | [4]; at 33.0 µM 12% | [4]; [17] 50% | [5]; at 1.2 µM -1% | [5]; at 3.7 µM -2% | [5]; [16] 5% | [5]; at 11.0 µM 0% | [5]; at 33.0 µM 8% | [5]; [17] 27% | [6]; at 1.2 µM 1% | [6]; at 3.7 µM 3% | [6]; at 11.0 µM 7% | [6]; at 33.0 µM 15% | [7]; [16] 6% | [7]; [17] 13% | [15]; at 1.2 µM 0% | [15]; at 3.7 µM 1% | [15]; at 11.0 µM 7% | [15]; at 33.0 µM 5% | [8]; [16] 2% | [8]; [17] 15% | [9]; at 1.2 µM -3% | [9]; at 3.7 µM 0% | [9]; [16] 3% | [9]; at 11.0 µM 0% | [9]; at 33.0 µM 0% | [9]; [17] 9% | [10]; at 1.2 µM -1% | [10]; at 3.7 µM 8% | [10]; at 11.0 µM 0% | [10]; at 33.0 µM 4% | [11]; at 1.2 µM -2% | [11]; at 3.7 µM 0% | [11]; at 11.0 µM 0% | [11]; at 33.0 µM 10% | [12]; at 1.2 µM -1% | [12]; at 3.7 µM 1% | [12]; at 11.0 µM 3% | [12]; at 33.0 µM 20% | [14]; at 1.2 µM -1% | [14]; at 3.7 µM 1% | [14]; at 11.0 µM -1% | [14]; at 33.0 µM 7%
active: [1]; at 100.0 µM 98% | [3]; at 100.0 µM 100% | [4]; at 50.0 µM 97.2% | [4]; at 100.0 µM 99% | [5]; at 50.0 µM 98.8% | [5]; at 100.0 µM 99% | [6]; at 100.0 µM 99% | [7]; at 50.0 µM 91.2% | [15]; at 100.0 µM 98% | [8]; at 50.0 µM 97.7% | [9]; at 50.0 µM 91.3% | [9]; at 100.0 µM 99% | [10]; at 100.0 µM 99% | [11]; at 100.0 µM 99% | [12]; at 100.0 µM 99% | [14]; at 100.0 µM 97%

OC1CSCCCSCCSCCCSC1
inactive: [1]; at 1.2 µM -12% | [1]; at 3.7 µM -16% | [1]; at 11.0 µM -22% | [1]; at 33.0 µM -25% | [1]; at 100.0 µM -25% | [3]; at 1.2 µM -5% | [3]; at 3.7 µM -6% | [3]; at 11.0 µM -10% | [3]; at 33.0 µM -9% | [3]; at 100.0 µM -29% | [5]; at 1.2 µM -22% | [5]; at 3.7 µM -27% | [5]; [16] -48% | [5]; at 11.0 µM -21% | [5]; at 33.0 µM 4% | [5]; [17] 5% | [5]; at 50.0 µM 20.5% | [5]; at 100.0 µM -29% | [7]; [16] -1% | [7]; [17] 4% | [7]; at 50.0 µM 28.7% | [15]; at 1.2 µM -5% | [15]; at 3.7 µM -12% | [15]; at 11.0 µM 3% | [15]; at 33.0 µM 17% | [15]; at 100.0 µM 1% | [8]; [16] 12% | [8]; [17] 25% | [8]; at 50.0 µM 10.7% | [9]; at 1.2 µM -8% | [9]; at 3.7 µM 0% | [9]; [16] 16% | [9]; at 11.0 µM 16% | [9]; at 33.0 µM 64% | [9]; at 50.0 µM 69.2% | [9]; at 100.0 µM 68% | [10]; at 1.2 µM -30% | [10]; at 3.7 µM -17% | [10]; at 11.0 µM -16% | [10]; at 33.0 µM -31% | [10]; at 100.0 µM -22% | [11]; at 1.2 µM -4% | [11]; at 3.7 µM 16% | [11]; at 11.0 µM 2% | [11]; at 33.0 µM 16% | [11]; at 100.0 µM -17% | [12]; at 1.2 µM -9% | [12]; at 3.7 µM -5% | [12]; at 11.0 µM -10% | [12]; at 33.0 µM -14% | [12]; at 100.0 µM -24% | [13]; [16] -22% | [13]; [17] 22% | [13]; at 50.0 µM 26.9% | [14]; at 1.2 µM -30% | [14]; at 3.7 µM -41% | [14]; at 11.0 µM -49% | [14]; at 33.0 µM -49% | [14]; at 100.0 µM -75%
active: [9]; [17] 82%

— PubChem BioAssay (NCI)
